Laboratory results reported in PubChem BioAssay AID1671192 (National Center for Advancing Translational Sciences (NCATS), 2021).
Inconclusive results are not listed. Values without a mark were called inactive. The call rests on the fitted dose curve; in most records, active means well fitted curve in the direction sought with a large enough effect; inconclusive means small, poorly fitted or top-dose-only effect, or another doubt; inactive means no such curve, though single readings can be large or run the other way.

Biological target: Polyunsaturated fatty acid lipoxygenase ALOX15 (Homo sapiens) (UniProt P16050)
Experiment: Counterscreen qHTS for inhibitors of human arachidonate 12S-lipoxygenase (ALOX12): ALOX15 Assay; further: 0% is about no effect
Conditions: purified ALOX15 enzyme activity; series mostly up to 110 µM; activity change, negative = inhibition: at the top concentration
How it was run: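 Purified human ALOX15 (15hLO-1) at 40 nM in 25 mM HEPES, 0.01% Triton X-100, pH 7.5, preincubated with compound 15 min at RT. Then 50 uM arachidonic acid for 30 min; hydroperoxide detected by Fe-xylenol orange as the 573/405 nm absorbance ratio.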

Sequence of Polyunsaturated fatty acid lipoxygenase ALOX15 (Homo sapiens) (P16050 whole entry, looked up): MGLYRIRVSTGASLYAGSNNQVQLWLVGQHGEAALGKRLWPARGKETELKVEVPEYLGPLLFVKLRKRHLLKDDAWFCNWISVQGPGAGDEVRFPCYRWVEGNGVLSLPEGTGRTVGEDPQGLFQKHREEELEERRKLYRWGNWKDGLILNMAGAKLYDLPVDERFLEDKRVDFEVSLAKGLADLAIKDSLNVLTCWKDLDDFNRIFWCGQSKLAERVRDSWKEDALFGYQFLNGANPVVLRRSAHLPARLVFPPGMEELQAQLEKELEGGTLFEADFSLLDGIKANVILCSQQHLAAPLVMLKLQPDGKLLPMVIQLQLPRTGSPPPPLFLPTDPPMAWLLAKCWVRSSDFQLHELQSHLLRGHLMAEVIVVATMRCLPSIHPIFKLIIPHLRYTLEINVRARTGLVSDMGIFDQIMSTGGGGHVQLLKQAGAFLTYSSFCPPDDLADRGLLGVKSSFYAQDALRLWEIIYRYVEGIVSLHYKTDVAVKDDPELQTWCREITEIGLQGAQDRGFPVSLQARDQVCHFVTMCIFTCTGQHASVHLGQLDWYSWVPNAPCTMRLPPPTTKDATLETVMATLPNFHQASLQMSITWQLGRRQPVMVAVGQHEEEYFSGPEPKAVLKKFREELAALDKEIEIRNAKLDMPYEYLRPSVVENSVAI

Row | SMILES | activity change, negative = inhibition
1 | COc1cccc(N2C(=O)NC(=NC3CCCC3)C23CCCN([S+](=O)([O-])c2ccccc2)C3)c1 (centres undefined) | -22.7%
2 | COc1ccc(N(C)C2CN(C(=O)OC(C)(C)C)C2)cc1 | -26.9% [at 146 µM]
3 | CN1CC(=O)N(c2ccccc2F)Cc2c(NC3CCNCC3)ncnc21 | -20.5%
4 | CN1CC(=O)N(C2CCCNCC2)Cc2c(NCC(C)(C)C)ncnc21 (centres undefined) | 12.5%
5 | O=C1NCc2ccccc2CC12CCN(CCCc1ccccc1)CC2 | -21.4%
6 | COc1cccc(CNc2ncnc3c2CN(C2CCCNCC2)C(=O)CN3C)c1 (centres undefined) | -3.38%
7 | COc1cccc(N2C(=O)NC(=NC3CCCC3)C23CCN(Cc2ccsc2)C3)c1 (centres undefined) | -47.3%
8 | COc1cccc(-c2ccc(CN)cc2)c1 | -1.18% [at 146 µM]
9 | COc1ccc(F)cc1-c1ccccc1C=O | -5.08% [at 146 µM]
10 | O=Cc1ccccc1-c1ccc(OC(F)(F)F)cc1 | 0.731% [at 233 µM]
11 | CN1CC(=O)N(C2CCNCC2)Cc2c1ncnc2N(C)Cc1ccc(F)cc1 | -13.5%
12 | COc1ccc(-c2nc(C3CC3)nc3c2CN(C(=O)c2ccccc2OC)CC3)cc1 | -21.2%
13 | CCN1CCCC12Cc1ccccc1CN([S+](C)(=O)[O-])C2 (centres undefined) | 17.5% [at 146 µM]
14 | O=Cc1ccccc1-c1ccc(O)cc1 | -7.86% [at 233 µM]
15 | CCOc1ccccc1CN1CCCCC12Cc1ccccc1CNC2=O (centres undefined) | -16%
16 | CN1CC(=O)N(C2CCCNCC2)Cc2c1ncnc2N1CCSCC1 (centres undefined) | 4.09%
17 | O=C(c1ccccc1)N1CCC2(CC1)C(=O)NCN2C(=O)Cc1ccccc1 | 7.33%
18 | Cn1nc(C2CCCNC2)c2c(C(=O)NCC(F)(F)F)cc(C3CC3)nc21 (centres undefined) | -15.3%
19 | c1ccc(NCCN2CCCC2)cc1 | -6.97% [at 233 µM]
